Screening data (PubChem)
Sampled rows, rich in hits. Any-hit rate of the full collection: about 11%.
HEK293 tox: Cytotoxic Profiling in HEK 293 Cell Line of Diverse Libraries Using Quantitative High-Throughput Screening; HEK 293 viability, ATP luminescence (CellTiter-Glo), 48-72 h; Potency, µM (titrated, usually from 115 µM), for inactives: top-dose activity change, negative = cytotoxicity, hits mostly inhibitors; 6.6% of 94,000 active; AID 1345083, 2018; also: nearly all actives have a fitted effect of over 60% in size
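CellTiter-Glo luminescence (cellular ATP) was read after 48 or 72 hr of compound exposure at 37 degree Celsius. Cells were HEK 293 plated at 250 cells/well.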
FLuc inh: Firefly luciferase inhibition profiling of diverse chemical library using quantitative high-throughput screening; Luciferin 4-monooxygenase (Photinus pyralis), P08659; purified P. pyralis luciferase, luminescence, biochemical; Potency, µM (titrated, usually from 115 µM), hits mostly inhibitors; 2.5% of 76,000 active; AID 1347043, 2019; also: nearly all actives have a fitted effect of over 65% in size
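Biochemical qHTS: compound (6-point titration) added to 10uM D-luciferin plus 10uM ATP in Tris acetate pH 7.5 buffer with Mg, Tween-20 and BSA, then purified enzyme at 10nM; light output imaged.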
NIH3T3 tox: Cytotoxic Profiling in NIH 3T3 Cell Line of Diverse Libraries Using Quantitative High-Throughput Screening. Potency, µM (titrated, usually from 96.7 µM), inactives show at the top dose activity change, negative = cytotoxicity, actives largely listed as inhibitors. 4.3% of 94,000 active. NIH 3T3 viability, CellTiter-Glo ATP luminescence, 48-72 h. AID 1345082, 2018; also: nearly all actives have a fitted effect of over 55% in size
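Luminescent ATP readout (CellTiter-Glo, 10 min RT) after 48 or 72 hr compound exposure of NIH 3T3 cells seeded at 400 cells/well in 1536-well format; quantitative HTS.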
NPR1 antag: Natriuretic polypeptide receptor (hNpr1) antagonism - Primary qHTS | Atrial natriuretic peptide receptor 1 (Homo sapiens), P16066 | HEK293 hNpr1 GloSensor cGMP, ANP-stimulated luminescence | Potency, µM (titrated, usually from 46.3 µM), for inactives: at the highest dose activity change, negative = inhibition, most hits filed as inhibitors | 1.6% of 76,000 active | AID 1347048, 2019; calls by dose curve; also: nearly all actives have a fitted effect of over 60% in size
Target sequence (P16066 whole entry, looked up): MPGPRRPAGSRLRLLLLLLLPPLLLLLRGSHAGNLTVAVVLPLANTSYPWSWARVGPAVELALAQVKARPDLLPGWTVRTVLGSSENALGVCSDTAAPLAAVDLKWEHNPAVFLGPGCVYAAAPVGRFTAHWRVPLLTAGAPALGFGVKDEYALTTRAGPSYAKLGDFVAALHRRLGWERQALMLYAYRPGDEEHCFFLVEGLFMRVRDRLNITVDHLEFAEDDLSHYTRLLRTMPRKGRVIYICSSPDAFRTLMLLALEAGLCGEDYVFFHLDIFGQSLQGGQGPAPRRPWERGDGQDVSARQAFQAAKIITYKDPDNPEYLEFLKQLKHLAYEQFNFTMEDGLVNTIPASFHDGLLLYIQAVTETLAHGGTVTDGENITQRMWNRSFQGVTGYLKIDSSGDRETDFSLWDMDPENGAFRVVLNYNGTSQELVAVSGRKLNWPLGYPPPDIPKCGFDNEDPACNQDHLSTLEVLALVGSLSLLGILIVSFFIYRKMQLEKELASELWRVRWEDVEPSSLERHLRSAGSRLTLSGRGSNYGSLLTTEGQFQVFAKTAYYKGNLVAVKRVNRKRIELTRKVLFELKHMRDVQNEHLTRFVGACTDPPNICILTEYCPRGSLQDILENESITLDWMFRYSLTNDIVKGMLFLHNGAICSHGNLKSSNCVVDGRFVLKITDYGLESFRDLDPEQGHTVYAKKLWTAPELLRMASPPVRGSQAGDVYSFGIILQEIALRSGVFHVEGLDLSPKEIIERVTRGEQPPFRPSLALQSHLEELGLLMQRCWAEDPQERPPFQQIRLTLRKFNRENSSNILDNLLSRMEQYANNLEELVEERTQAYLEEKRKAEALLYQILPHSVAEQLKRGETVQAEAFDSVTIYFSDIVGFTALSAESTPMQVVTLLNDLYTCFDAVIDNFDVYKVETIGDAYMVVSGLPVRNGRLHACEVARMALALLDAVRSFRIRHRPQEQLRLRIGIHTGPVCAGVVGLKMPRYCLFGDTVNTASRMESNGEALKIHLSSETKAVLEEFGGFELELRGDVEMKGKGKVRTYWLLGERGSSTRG
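HEK293 cells stably expressing human Npr1 and cGMP GloSensor pGS-40F, loaded 2 h with 2% GloSensor reagent, given compound 30 min at room temperature. Luminescence read before and 20 min after 0.1 nM hNppA.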
The depositor's hits bear a star; i = inactive; ? = inconclusive; . = no result given; ! = not confirmed by another sample; [ ] = another dose, or the depositor's remark. Unless noted, calls follow the shape of the dose curve; as a rule, active = well fitted curve in the direction sought with a large enough effect; inconclusive = small, poorly fitted or top-dose-only effect, or another doubt; inactive = no such curve, though single readings can be large; an effect the other way counts as inactive or inconclusive. % is scaled to controls: 0 for no effect and ±100 for the full control effect; potency is read from the fitted curve at half-maximal effect.

SMILES | HEK293 tox | FLuc inh | NIH3T3 tox | NPR1 antag
COc1ccc(CCNC(=O)c2cc3n(n2)CC(c2ccc(Cl)cc2)OC3)cc1OC (configuration not stated) | 45µM* | i | ? | ?
COc1cccc(-c2cc(C3CCN(C(=O)Nc4cc(Cl)ccc4C)CC3)[nH]n2)c1 | 45µM* | ? | ? | -23%
Cc1noc(-c2cn(C3CCN(C(=O)COc4ccc(F)cc4)C3)nn2)n1 (configuration not stated) | 4% | i | -25% | 3%
COc1ccc(NC(=O)N2Cc3[nH]cnc3C[C@H]2c2nc(-c3ccc4ccccc4c3)no2)cc1 | ? | i | ? | -5%
CCCCN1C(=O)c2ccccc2C(C(=O)NCCc2ccc(OC)cc2)C12CCCCC2 (configuration not stated) | ? | i | ? | -25%
CC(C)CCN1CCC2(CC1)OC(=O)N(Cc1ccc(O)cc1)C2(C)c1ccccc1 (configuration not stated) | ? | i | 89µM* | -17%[70.6 µM]
CNC(=O)N1CCC(C2CCN(S(=O)(=O)c3cccc(C#N)c3)C2)CC1 (configuration not stated) | 1% | i | ? | 3%
COc1ccc(Cl)cc1NC(=O)CCC1CCCN(C(=O)c2ccoc2C)C1 (configuration not stated) | 32µM* | i | ? | 0%
O=C(NCc1ccc(F)cc1)C1CCCCN1Cc1ccc(-c2ccsc2)cc1 (configuration not stated) | 40µM* | . | ? | .
O=C(COc1ccc(F)cc1)NCC1Cn2cccc2CN1Cc1ccccc1 (configuration not stated) | ? | i | ? | -1%
COCCCNC(=O)c1ccc2oc(-c3ccncc3Cl)nc2c1 | ? | . | -30% | .
Cc1nccn1-c1ccc(NC(=O)C2CCCN(c3ncccc3C#N)C2)cc1 (configuration not stated) | 40µM* | i | ? | -20%
CNC(=O)c1cc(C2CC2)nc2c1c(C1CCN(C(=O)N(C)C)C1)nn2C (configuration not stated) | -1% | . | -1% | .
CN1CCN(C(=O)c2cc3n(n2)CC(c2ccc(Br)cc2)OC3)CC1 (configuration not stated) | 40µM* | i | ? | -11%
O=C(O)CCn1ncc2cc(OC3CCN(C(=O)COc4ccccc4)CC3)ccc21 | i | i | 50µM* | 5%[70.6 µM]
CCn1nccc1C(=O)N1CCC(Cc2noc(C3CC3)n2)C1 (configuration not stated) | -30% | . | ? | .
Cc1nc(CN2C(=O)OC3(CCN(Cc4ccc(C(C)C)cc4)CC3)C2(C)c2ccccc2)cs1 (configuration not stated) | ? | i | 45µM* | 3%
Cc1cc(C)cc(NC(=O)c2cc3n(n2)CC(c2ccc4c(c2)OCO4)OC3)c1 (configuration not stated) | 89µM* | i | ? | -19%
CN1CC(=O)N(c2ccccc2F)Cc2c(NCCc3ccc(Cl)cc3)ncnc21 | 45µM* | i | 40µM* | -15%
Fc1ccc2nc([C@H]3CCN(Cc4ccc(F)c(F)c4)C3)[nH]c2c1 | 56µM* | ? | ? | ?
COc1ccc(CN2CC[C@H](c3nc4ccc(C)cc4[nH]3)C2)cc1 | 79µM* | i | 79µM* | 0%[70.6 µM]
Cc1[nH]cnc1CN1CCNc2cc(-c3ccccc3)ncc2C1 | ? | ? | ? | -5%[70.6 µM]
COc1ccc(Cn2c(=O)c(C(=O)N3CCN(C(=O)C4CC4)CC3)nc3cccnc32)cc1 | -9% | . | -18% | .
O=C(c1ccc(C(F)(F)F)cc1)N1CCC2(CC1)COc1ccccc1NC2=O | 79µM* | i | ? | -5%
O=C(c1cn(CCC2CCCCN2Cc2cccnc2)nn1)N1CCOCC1 (configuration not stated) | -4% | . | -14% | .
SMILES | HEK293 tox | FLuc inh | NIH3T3 tox | NPR1 antag
O=C(Nc1ccncn1)[C@@H]1C[C@@H](c2ccc(F)cc2)N(Cc2ccccc2)C1 | 100µM* | i | 79µM* | -18%[70.6 µM]
CN1Cc2ccc(NCc3ccccc3)nc2C(C)(C(=O)NCCCn2ccnc2)C1 (configuration not stated) | ? | i | ? | -2%[70.6 µM]
C[C@H]1CCCN1C(=O)c1nnc(COc2ccc(F)c(F)c2)n1-c1cccnc1 | ? | i | 25µM* | -5%[70.6 µM]
CCN1c2cc(C(=O)Nc3ccc(OC)c(OC)c3)ccc2C(=O)N2CCCC21 (configuration not stated) | -15% | ? | -2% | 9%
O=c1c2cc(-c3cccs3)nn2ccn1CC(O)c1ccc(F)cc1 (configuration not stated) | -10% | i | -2% | -23%
O=C(C1CCCC1)N1CCN(Cc2ccccc2-c2cccnc2)CC1 | 50µM* | . | ? | .
Cc1ccc(Nc2ccnc(N3CCCC(C(=O)NCC(F)F)C3)n2)cc1 (configuration not stated) | 45µM* | . | 40µM* | .
Cc1ccsc1CN(Cc1cn(-c2ccccc2)nn1)C1CC1 | ? | ? | ? | 2%
COc1cc(F)ccc1-c1nc(-c2c(C)noc2C)cc2[nH]c(C)cc12 | ? | i | 35µM* | 0%[70.6 µM]
Cc1cccc(OC[C@H]2C[C@@H](NCc3cccc4c3OCO4)[C@H](O)[C@@H]2O)n1 | -5% | i | -21% | -4%
COc1ccc(C(=O)NC2CCN(c3cc(-c4ccccc4)[nH]n3)C2)cc1F (configuration not stated) | ? | i | ? | 5%
COc1ccc(C2Cn3cnc(C(=O)N4CCC(C(=O)Nc5ccccc5)CC4)c3CO2)cc1 (configuration not stated) | 2% | ? | 0% | -16%
CN(C)S(=O)(=O)N1CCCN(Cc2ccncc2)C(c2ccccc2)CC(=O)NCC1 (configuration not stated) | -10% | i | -28% | 0%
O=C(Cc1c[nH]c2ncc(-c3cccnc3)cc12)Nc1ccc(F)cc1 | ? | i | 28µM* | -15%[70.6 µM]
COc1ccc(CNC(=O)C[C@@H]2C[C@H]3O[C@H](CNC4CCCC4)[C@@H](O)[C@H]3O2)cc1 | -14%[172 µM] | i | -13%[174 µM] | 3%[70.6 µM]
O=C(Nc1ccccc1)N1CCCN(c2ccc3nnc(C4CC4)n3n2)CC1 | -3% | . | -6% | .
O=C(NCc1ccccc1F)C1CCc2nnc(-c3cccc(C(F)(F)F)c3)n21 (configuration not stated) | -12% | . | -11% | .
Fc1cc(F)cc(Cc2nc3nccc(-c4cccs4)n3n2)c1 | ? | i | ? | -10%
CN(C)c1ccc(-c2noc([C@@H]3CCCN3Cc3ccc(CO)o3)n2)cn1 | 0%[172 µM] | ? | 3%[174 µM] | 1%[70.6 µM]
c1ccc2sc(N3CCN(Cc4cc5n(n4)CCCNC5)CC3)nc2c1 | -14% | i | -20% | 0%
CSc1ccc(-c2cccc(CN3CCC(N[S+](=O)([O-])c4ccccc4)CC3)c2)cc1 | 28µM* | . | 16µM* | .
CC(C)N[C@H]1C[C@@H](Cc2cc(CC3CCCCC3)on2)C1(C)C | 32µM* | i | 45µM* | 8%[70.6 µM]
O=C(NCCOc1ccccc1)c1nc2c(o1)CCN(Cc1c(F)cccc1F)CC2 | ? | i | ? | -1%[70.6 µM]
CC(C)C(=O)N1CCC(Oc2cnc3c(ccn3-c3cncnc3)c2)CC1 | -19%[172 µM] | i | ? | 0%[70.6 µM]
